Test results published in PubChem BioAssay AID1159580 (chemical genetic matrix, 2015).
In all, about 5,500 compounds went through this assay and about 2,000 (36%) were called active. Another 18% or so got no clear call; they are omitted. Rule as the data show it: active = normalized growth mostly below about 0.91 (no sharp cut-off); inconclusive = no clear call, values can overlap the other calls; inactive = mostly above about 0.92. The list shows a part of the results.

Assay: chemical genetic growth profiling, strain panel (AID 1159580);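 also: tested at 20 µM; growth read once vehicle control cultures reached saturation at 30 °C; 1 = growth at the plate median or of vehicle wells; lower values mean less growth of the strain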
Details: S. cerevisiae deletion strains, growth OD

Measured: normalized growth

COc1ccc2c(c1)c(CC(=O)O)c(C)n2Cc1ccc(Cl)cc1
inactive: locus YAL013W, strain DEP1, active compounds read low 0.994 | locus YAL040C, strain CLN3, active compounds read low 0.96 | locus YCL061C, strain MRC1 (second series), active compounds read low 1 | locus YDR150W, strain NUM1, active compounds read low 1.02 | locus YDR363W, strain ESC2, active compounds read low 0.972 | locus YER002W, strain NOP16, active compounds read low 0.999 | locus YGR078C, strain PAC10, active compounds read low 0.981 | locus YGR229C, strain SMI1, active compounds read low 0.941 | locus YMR307W, strain GAS1, active compounds read low 1 | locus YNL175C, strain NOP13, active compounds read low 0.966 | locus YNL197C, strain WHI3, active compounds read low 0.95 | locus YNL224C, strain SQS1, active compounds read low 0.981 | locus YNL322C, strain KRE1, active compounds read low 0.994 | locus YOR083W, strain WHI5 (second series), active compounds read low 0.953 | locus YPL055C, strain LGE1, active compounds read low 0.996 | locus YPL241C, strain CIN2, active compounds read low 0.994
